Source: PubChem (Sanford-Burnham Center for Chemical Genomics)
Sampled rows, rich in hits. Any-hit rate of the full collection: about 28%.
CYP2C19 inhib = blocks human cytochrome P450 2C19; P33261; CYP2C19 Supersomes, luciferin-H EGE luminescence, 30 min; inhibition, % at 5 µM; hit rate 21% among 96,000; AID 778;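 active means CYP2C19 inhibition above a set limit at 5 µM in the primary screen, cut at about 50% in these data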;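 further: plate controls were negative control wells for no effect and 2.5 mM tranylcypromine positive control for full effect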
Target sequence (P33261 whole entry, looked up): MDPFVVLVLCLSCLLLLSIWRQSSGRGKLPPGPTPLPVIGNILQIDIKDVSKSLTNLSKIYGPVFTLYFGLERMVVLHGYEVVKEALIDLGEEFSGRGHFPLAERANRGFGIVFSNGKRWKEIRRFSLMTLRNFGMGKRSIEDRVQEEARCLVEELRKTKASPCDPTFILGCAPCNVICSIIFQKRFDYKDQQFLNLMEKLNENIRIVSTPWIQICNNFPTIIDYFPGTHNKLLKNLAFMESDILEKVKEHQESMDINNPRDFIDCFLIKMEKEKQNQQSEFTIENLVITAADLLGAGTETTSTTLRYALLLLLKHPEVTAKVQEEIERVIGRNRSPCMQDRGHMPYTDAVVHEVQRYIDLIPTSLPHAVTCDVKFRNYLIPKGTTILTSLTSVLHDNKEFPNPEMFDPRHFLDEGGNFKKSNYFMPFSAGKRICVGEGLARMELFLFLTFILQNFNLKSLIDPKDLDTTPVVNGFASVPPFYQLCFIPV
Mac1 fbg inh = inhibitors of human CD11b/CD18 binding to fibrinogen | P05107+P11215 | K562 CD11b/CD18 adhesion to fibrinogen, ATPlite luminescence; Mn2+ added to activate the integrin | inhibition, % at 10 µM | hit rate 0.54% among 93,000;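 active means primary inhibition of 50% or more at 10 µM, then 40% or more on retest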
CYP2C9 activ = CYP2C9 (human) activation; P11712; recombinant CYP2C9, luciferin-H conversion, luminescence; active compounds read high; factor 1 = untreated enzyme, 0 = blocked; activation factor at 5 µM; hit rate 1.4% among 96,000;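 active means activation factor of 2 or more for CYP2C9 at a 5 µM dose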;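 further: 0 = sulfaphenazole-blocked wells and 1 = vehicle-only wells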
CYP2C19 act = increases human CYP2C19 enzyme activity | P33261 | recombinant CYP2C19, luciferin-H EGE luminescence; active compounds read high; 0 = fully inhibited enzyme, 1 = untreated enzyme | activation factor at 5 µM | 96,000 tested, under 10 active;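 active means activation factor of at least 2 at 5 µM in the primary screen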;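 further: 0 = wells with 2.5 mM tranylcypromine and 1 = vehicle-only wells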
CYP2C9 inhib = inhibitors of human CYP2C9; P11712; CYP2C9 Supersomes, luciferin-H conversion, luminescence; inhibition, % at 5 µM; hit rate 20% among 96,000; AID 777;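 active means blocking of liver enzyme CYP2C9 beyond about 50% at 5 µM, limit read from the data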
CD11b adhes enh = increases human CD11b/CD18 adhesion to fibrinogen; K562 CD11b/CD18 adhesion to fibrinogen, ATPlite luminescence; activation, % at 10 µM; hit rate 0.07% among 93,000; P05107+P11215;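 active means 10 µM primary screen giving 50% or more activity, confirmed by 40% or more on retest at that dose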
The depositor's hits bear a star; / = not tested or not shown.

SMILES	CYP2C19 inhib	Mac1 fbg inh	CYP2C9 activ	CYP2C19 act	CYP2C9 inhib	CD11b adhes enh
O=C(CNS(=O)(=O)c1ccc(Br)s1)Nc1ccc2c(c1)OCCO2	19.0	11.1	0.3	0.8	75.0*	-2.5
O=C(Cc1ccccc1)Nc1c2c(nn1-c1cccc(Cl)c1)CS(=O)(=O)C2	55.1*	-32.5	0.8	0.4	24.2	-0.6
O=C1N(Cc2ccc(F)cc2Cl)c2ccccc2C12OCCCO2	25.9	-17.5	1.8	0.7	-79.2	0.8
O=C1CCC(=O)N1c1ccc(CSc2nc3ccccc3[nH]2)cc1	64.4*	-1.8	0.4	0.4	62.0*	-2.4
CCCCSc1nnc2nc(C)cc(C)n12	3.7	-19.3	1.2	1	-15.2	-1.7
CCCC1(C(=O)OCC)NC(c2ccc(N(C)C)cc2)C2C(=O)N(c3ccc(OCC)cc3)C(=O)C21 (stereo unspecified)	73.5*	-5.4	0.5	0.3	49.5	-2.4
Cc1nc2ncnn2c(C)c1CCC(=O)NCc1ccccc1	-3.1	0.9	1	1	4.0	41.2
CCOc1ccccc1C1C(C#N)=C(SCC(=O)OC)NC(=O)C1C(=O)OC (stereo unspecified)	70.1*	-12.4	0.7	0.3	25.9	0.1
Cc1nc(-c2c(-c3ccc(O)cc3O)noc2C(F)(F)F)cs1	70.6*	38.3	1.1	0.3	-14.5	-5.6
N#CCSc1nc(Nc2ccc3c(c2)OCO3)c2ccccc2n1	18.7	-6.5	0.2	0.8	79.9*	-2.4
CCC(CC)C(=O)Nc1cccc(/C(C)=N/NC(=O)c2ccccc2Cl)c1	51.3*	-8.5	0.6	0.5	41.7	1.8
COc1cccc(-c2ccc(C#N)c(OC(=O)c3c(Cl)cccc3Cl)n2)c1	11.6	15.6	0.5	0.9	50.6*	-6.5
O=C(N1CCN(Cc2ccccc2)CC1)C12CC3CC(CC(C3)C1)C2	98.6*	-50.5	0.3	0	72.5*	-2.1
CCc1c(C#N)c(SCCC(=O)Nc2cccc(OC)c2)nc2c1C(=O)CC(C)(C)C2	97.9*	10.7	0	0	98.4*	-4.6
Cc1ccc2nsnc2c1S(=O)(=O)Nc1cccc2nsnc12	23.4	-7.8	0.1	0.8	89.7*	-1.1
COc1cccc(NC(=O)CSc2nnc(-c3cccc(OC(C)C)c3)n2N)c1	42.0	2.1	0.2	0.6	76.5*	-3.8
CCOC(=O)c1c(C)[nH]c(C(=O)COC(=O)/C=C/c2ccc3c(c2)OCO3)c1C	/	-11.2	/	/	/	59.0
COc1ccc(CCN2C(=O)CC(Sc3ncccc3C(=O)O)C2=O)cc1OC (stereo unspecified)	-11.3	/	1.1	1.1	-7.3	/
Cc1cccc2[nH]c3c(N4CCN(C(=O)c5ccco5)CC4)ncnc3c12	89.6*	-0.9	0.6	0.1	38.8	-4.8
COc1ccc(/C=N/NC(=O)CCc2c(C)n[nH]c2C)cc1O	9.9	-13.9	0.4	0.9	64.5*	-4.4
CC(=O)NC1(C(F)(F)F)C(=O)N(Cc2ccccc2)C2=C1C(=O)CC(C)(C)C2 (stereo unspecified)	10.0	/	1	0.9	-0.2	/
N=c1oc2ccccc2cc1-c1nc(-c2ccc(Cl)cc2)cs1	/	-4.8	/	/	/	11.5
O=C(COc1cccc(Cl)c1)NNC(=S)Nc1ccccc1	/	1.6	/	/	/	9.9
O=C(CC12CC3CC(CC(C3)C1)C2)N1CCCC1	13.5	-3.6	1	0.9	-3.3	-0.9
O=C1c2ccccc2C(=O)N1CSc1nnc(Nc2ccccc2F)s1	/	-3.7	/	/	/	0.3
SMILES	CYP2C19 inhib	Mac1 fbg inh	CYP2C9 activ	CYP2C19 act	CYP2C9 inhib	CD11b adhes enh
O=C(NNc1ccccc1)C(=O)N1CCCCC1	/	-3.6	/	/	/	6.4
COC(=O)CN1C(=O)C(O)(CC(=O)c2ccc(Cl)cc2)c2ccccc21 (stereo unspecified)	25.3	-3.4	0.9	0.7	7.7	-4.7
CCOC(=O)N1CCC(NS(=O)(=O)c2cc3c(cc2C)NC(=O)CO3)CC1	4.9	-12.2	0.9	1	6.8	-3.9
CCCn1c(SCC(=O)N2CCCc3ccccc32)nnc1-c1ccco1	52.3*	-16.2	1	0.5	0.5	0.4
CC(=O)N1CCc2cc(S(=O)(=O)NCCC(=O)NC3CCCc4ccccc43)ccc21 (stereo unspecified)	9.0	13.2	0.8	0.9	16.6	-0.5
O=C(NCC1CCCO1)c1sc2cc(Cl)ccc2c1Cl (stereo unspecified)	/	15.3	/	/	/	5.2
CCOC(=O)C(CSCc1ccccc1)NC(=O)OC(C)(C)C (stereo unspecified)	37.2	-3.9	0.8	0.6	22.0	-3.9
CCCc1[nH]nc2c1C(c1ccccc1OCC)C(C#N)=C(N)O2 (stereo unspecified)	15.3	-4.2	1	0.8	1.4	-1.9
COc1ccc(Br)cc1C1SCCN1S(C)(=O)=O (stereo unspecified)	49.7	6.5	1	0.5	2.7	0.9
Cn1c(Cc2ccccc2)nnc1SCC(=O)Nc1ccccc1N1CCOCC1	-3.9	-17.8	1.1	1	-7.9	2.9
O=C(Cc1cccs1)N1CCCC(c2nc3c(nnn3Cc3ccccc3Cl)c(=O)[nH]2)C1 (stereo unspecified)	66.5*	-10.2	0.1	0.3	91.2*	6.1
COc1cc(C2NC(=O)NC(C)=C2C(=O)OC2CCCC(C)C2)ccc1O (stereo unspecified)	9.1	0.2	0.8	0.9	15.6	4.3
CC(=O)NC(N1CCCCC1)C(F)(F)C(F)(F)C(F)(F)C(F)F (stereo unspecified)	98.8*	-3.2	0.3	0	65.0*	-2.7
CCC(C)NC(=O)COc1ccc(S(=O)(=O)N2CCOCC2)cc1 (stereo unspecified)	-5.5	-0.6	0.9	1.1	6.0	-0.6
Cc1cc(C(=O)CSc2nnc(-c3ccc(Cl)cc3)n2CC2CCCO2)c(C)n1C (stereo unspecified)	14.5	4.0	1.8	0.9	-75.9	-3.3
c1ccc(NCc2nc(-c3ccccc3)no2)cc1	87.4*	-17.1	0.2	0.1	76.5*	3.5
O=C(Nc1nnc(C2CCCCC2)s1)c1ccco1	-14.2	4.4	0.9	1.1	6.1	-5.7
CCOC(=O)CSC1=NC(=O)CS1	5.3	8.5	1	0.9	3.6	-1.3
CC1(C)CC(=O)C2=C(C1)N(Cc1ccco1)C(=O)C2(NC(=O)C1CCCCC1)C(F)(F)F (stereo unspecified)	38.5	-23.5	0.5	0.6	50.9*	3.2
CCCOc1ccccc1N/C(=N/c1nc(C)cc(C)n1)NC(=O)Nc1ccc(Cl)cc1	-3.0	9.1	0.8	1	19.1	-5.8
Cc1c(Cl)cccc1N1C(=O)c2ccccc2C1=O	15.2	-3.3	1.1	0.8	-9.6	0.7
C=CCn1c(CCC(=O)O)ccc1-c1ccccc1	38.7	3.6	0.3	0.6	69.8*	-0.3
O=c1[nH]c2ccccc2n1C1CCCCC1	15.0	5.3	1.1	0.8	-10.1	-4.7
